The results in this text go back to PubChem BioAssay (EPA / NIEHS).

The structures appear in SMILES notation. The source made the active and inactive calls. Rule for the calls: active = hit-call score of the fitted dose curve at least 0.9, where 1 is the maximum; inactive = score below 0.9.

The nature of assay [1]: ATG_GRE_CIS: Attagene CIS-FACTORIAL HepG2 Assay for human Glucocorticoid Response Elements (GRE) (AID 2282947). To be noted: HepG2 GRE cis-reporter, Attagene multiplex mRNA; actives raise or lower the signal. An outline of the steps:
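Endogenous transcription factor activity is read through cis-element reporter constructs transiently transfected into HepG2 cells. After 24 h treatment, labelled RT-PCR products are resolved by capillary electrophoresis; DMSO sets baseline for bidirectional curve fitting.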

Assay [2] is described as follows: ATG_ISRE_CIS: Attagene CIS-FACTORIAL HepG2 Assay for human Interferon Regulatory Factor 1 (IRF1) binding to an Interferon-Stimulated Response Element (ISRE) (AID 2282948). To be noted: HepG2 ISRE cis-reporter (Attagene), mRNA transcription readout; actives raise or lower the signal. An outline of the steps: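 Transiently transfected HepG2 cells carrying cis-element reporter units, dosed 24 hours. Reporter mRNA quantified by RT-PCR, fluorescent primer extension, HpaI digestion and capillary electrophoresis. Bidirectional fitting relative to DMSO.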

A short description of assay [3]: ATG_M_32_CIS: Attagene CIS-FACTORIAL HepG2 Assay for M32 Transcription Factor (Internal Marker) (AID 2282949).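 Note: background control marker of the multiplexed CIS panel rather than a real target.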 Conditions: HepG2 Attagene cis-factorial M32 reporter, mRNA; actives raise or lower the signal. Put shortly:
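Internal background marker read-out: RT-PCR/capillary electrophoresis fluorescence of reporter transcripts from transiently transfected HepG2 cells after 24 h chemical exposure. Activity fitted bidirectionally relative to DMSO negative control.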

A short description of assay [4]: ATG_M_06_CIS: Attagene CIS-FACTORIAL HepG2 Assay for M06 Transcription Factor (Internal Marker) (AID 2282950). Conditions: HepG2 Attagene CIS-FACTORIAL M06 internal marker reporter; actives raise or lower the signal. Put shortly:
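Steps: transfect HepG2 with multiplexed cis-element reporter constructs; dose chemical 24 h; extract RNA with DNase treatment; reverse-transcribe, PCR-amplify, 6-FAM label, HpaI digest; separate fragments by capillary electrophoresis. Activity fitted both directions versus DMSO.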

The target of assay [5] is Hepatocyte nuclear factor 6 (Homo sapiens) (UniProt Q9UBC0). The experiment in a line: ATG_HNF6_CIS: Attagene CIS-FACTORIAL HepG2 Assay for human Hepatocyte Nuclear Factor 6 (HNF6) (AID 2282952). Conditions: HepG2 Attagene cis-factorial HNF6 reporter transcription; actives raise or lower the signal. An outline of the steps: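 Transiently transfected HepG2 cells expressing cis-regulated reporter transcription units were exposed to chemical for 24 h in a 24-well format. Reporter transcript abundance was determined by fluorescence capillary electrophoresis.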
Hepatocyte nuclear factor 6 (Homo sapiens), sequence (Q9UBC0 whole entry, looked up): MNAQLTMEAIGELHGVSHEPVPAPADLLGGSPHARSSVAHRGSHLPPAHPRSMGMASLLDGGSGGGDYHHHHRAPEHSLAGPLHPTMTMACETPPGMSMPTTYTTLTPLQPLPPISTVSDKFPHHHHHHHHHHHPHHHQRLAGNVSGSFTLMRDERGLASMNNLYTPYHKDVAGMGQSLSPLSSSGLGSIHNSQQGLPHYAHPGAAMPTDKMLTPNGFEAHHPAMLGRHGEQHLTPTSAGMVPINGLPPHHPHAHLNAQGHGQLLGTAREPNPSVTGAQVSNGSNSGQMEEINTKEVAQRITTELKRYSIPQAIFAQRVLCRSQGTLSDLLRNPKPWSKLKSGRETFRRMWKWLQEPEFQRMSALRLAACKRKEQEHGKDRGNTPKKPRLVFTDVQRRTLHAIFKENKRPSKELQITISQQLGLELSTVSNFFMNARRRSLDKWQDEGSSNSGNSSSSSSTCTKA

Assay [6] has as its target Heat shock factor protein 1 (Homo sapiens) (UniProt Q00613). The experiment in a line: ATG_HSE_CIS: Attagene CIS-FACTORIAL HepG2 Assay for human Heat Shock Transcription Factor 1 (HSE) (AID 2282953). Conditions: HepG2 HSE cis-reporter, Attagene RNA transcription; actives raise or lower the signal. An outline of the steps:
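Cells were transfected with cis-element-driven reporter constructs, dosed for 24 h, then total RNA was reverse-transcribed and reporter cDNA amplified, FAM-labelled and digested with HpaI. Fragments were resolved by capillary electrophoresis; gain or loss was fitted against DMSO.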

The nature of assay [7]: ATG_MRE_CIS: Attagene CIS-FACTORIAL HepG2 Assay for human Metal Responsive Element (MRE) (AID 2282954). Conditions: HepG2 MRE cis-reporter transcription, Attagene multiplex; actives raise or lower the signal. An outline of the steps: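 Fluorescent reporter fragments separated by capillary electrophoresis give mRNA induction for the MRE unit after 24 h treatment of transfected HepG2 cells. Endogenous transcription-factor activity is read; DMSO serves as negative control and baseline.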

Assay [8] addresses Paired box protein Pax-6 (Homo sapiens) (UniProt P26367). The experiment in a line: ATG_Pax6_CIS: Attagene CIS-FACTORIAL HepG2 Assay for human Paired Box 6 (PAX6) (AID 2282956). Conditions: HepG2 CIS-FACTORIAL PAX6 reporter transcription, RNA readout; actives raise or lower the signal. Put shortly:
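HepG2 cells transiently transfected with cis-promoter-driven multiplexed reporter units sensing endogenous transcription factor activity; 24 h chemical exposure. Reporter mRNA quantified by RT-PCR, 6-FAM labelling, HpaI digestion and capillary electrophoresis; bidirectional fit versus DMSO baseline.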

Assay [9] is described as follows: ATG_PPRE_CIS: Attagene CIS-FACTORIAL HepG2 Assay for human Peroxisome Proliferator-activated Response Element (PPRE) (AID 2282958). To be noted: HepG2 PPRE cis-element reporter, Attagene transcription factor profiling; actives raise or lower the signal. An outline of the steps: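 DMSO served as negative control and baseline for bidirectional curve fitting. Signal came from PPRE-regulated reporter mRNA in HepG2 cells, measured 24 h post-dosing by RT-PCR, 6-FAM primer extension and capillary electrophoresis.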

Assay [10] is described as follows: ATG_RORE_CIS: Attagene CIS-FACTORIAL HepG2 Assay for human RAR-related Orphan Receptor Element (RORE) (AID 2282959). Conditions: HepG2 Attagene cis-factorial RORE reporter, mRNA; actives raise or lower the signal. Put shortly: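 Transfect HepG2 with MRTUs; treat 24 h; extract RNA; RT with oligo(dT); PCR with reporter-specific primers; 6-FAM primer extension; HpaI digest 2 h at 37 C; capillary electrophoresis. Fit vs DMSO, bidirectional.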

Assay [11] is described as follows: ATG_Sox_CIS: Attagene CIS-FACTORIAL HepG2 Assay for human SRY-box transcription factor (SOX) (AID 2282960). To be noted: HepG2 Attagene cis-factorial SOX reporter, mRNA; actives raise or lower the signal. An outline of the steps: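 Fluorescence-labelled cDNA fragments from reporter transcripts, sized by CE, give the signal. Cells: HepG2, transiently transfected with cis-regulated reporter units. Exposure 24 h; DMSO negative control; bidirectional curve fitting.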

The target of assay [12] is Transcription factor Sp1 (Homo sapiens) (UniProt P08047). Nature of the assay: ATG_Sp1_CIS: Attagene CIS-FACTORIAL HepG2 Assay for human Specificity Protein 1 (Sp1) (AID 2282961). Conditions: HepG2 Sp1 cis-reporter transcription, actives raise or lower the signal. An outline of the steps:
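Chemicals are dosed onto HepG2 cells transfected with multiple cis-promoter reporter constructs, and after 24 h reporter RNA is reverse-transcribed, PCR-amplified and resolved by capillary electrophoresis for fluorescence quantitation; activity is scored up or down against DMSO.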

Assay [13] is described as follows: ATG_SREBP_CIS: Attagene CIS-FACTORIAL HepG2 Assay for human Sterol Regulatory Element Binding (SREBP) (AID 2282962). Conditions: HepG2 Attagene cis-factorial SREBP reporter, mRNA; actives raise or lower the signal. An outline of the steps: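 HepG2 cells transiently transfected with multiplexed cis-promoter reporter units sensing endogenous transcription factors; reporter mRNA measured 24 h after dosing by RT-PCR, 6-FAM labeling, HpaI digestion and capillary electrophoresis. Bidirectional fit versus DMSO.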

Assay [14] deals with Signal transducer and activator of transcription 3 (Homo sapiens) (UniProt P40763). Nature of the assay: ATG_STAT3_CIS: Attagene CIS-FACTORIAL HepG2 Assay for human Signal Transducer and Activator of Transcription 3 (STAT3) (AID 2282963). Conditions: HepG2, Attagene cis-factorial STAT3 reporter transcription; actives raise or lower the signal. Put shortly:
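Values derive from bidirectional fits relative to DMSO of reporter mRNA levels, measured by RT-PCR with capillary electrophoresis, in HepG2 cells carrying transiently transfected cis-regulated reporter units and exposed 24 h.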

The nature of assay [15]: ATG_TA_CIS: Attagene CIS-FACTORIAL HepG2 Assay for human TA Basal Promoter (AID 2282964). Conditions: HepG2 Attagene CIS-factorial TA basal promoter reporter; actives raise or lower the signal. An outline of the steps: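 Steps: transfect HepG2 with MRTUs; dose 24 h; isolate RNA, DNase-treat, reverse-transcribe; PCR and FAM-label reporter cDNA; digest with HpaI 2h at 37 C; run capillary electrophoresis. Activity fitted both directions against DMSO.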

Assay [16] can be described thus: ATG_TCF_b_cat_CIS: Attagene CIS-FACTORIAL HepG2 Assay for human T-Cell-Factor with beta-catenin (TCF/b-cat) (AID 2282965). To be noted: HepG2 TCF/beta-catenin cis-reporter transcription, actives raise or lower the signal. Put shortly:
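HepG2, transient MRTU transfection, cis-element-driven reporters (endogenous TFs). 24 h compound exposure. Readout: reporter mRNA by RT-PCR + 6-FAM primer extension, HpaI digest, capillary electrophoresis. Gain/loss fit vs DMSO baseline.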

Assay [17] in a line: ATG_PBREM_CIS: Attagene CIS-FACTORIAL HepG2 Assay for human Phenobarbital-responsive Enhancer Module (PBREM) (AID 2282955). Conditions: HepG2 PBREM cis-reporter, Attagene multiplexed transcription; actives raise or lower the signal. Put shortly:
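Multiplexed cis-reporter readout in human hepatoma HepG2 cells; PBREM-regulated transcript quantified after 24 h exposure by fluorescent RT-PCR fragment analysis. Signal changes up or down fitted relative to DMSO.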

A short description of assay [18]: ATG_PXRE_CIS: Attagene CIS-FACTORIAL HepG2 Assay for human Pregnane X Receptor Element (PXRE) (AID 2282957). To be noted: HepG2 Attagene CIS-FACTORIAL PXRE reporter, mRNA; actives raise or lower the signal. Put shortly: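 Cis-element reporter mRNA in human hepatoma HepG2 cells is measured 24 h post-dosing by RT-PCR, primer-extension labeling and capillary electrophoresis; gain or loss of signal is fitted relative to DMSO.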

Assay [19] concerns the target Hypoxia-inducible factor 1-alpha (Homo sapiens) (UniProt Q16665). The experiment in a line: ATG_HIF1a_CIS: Attagene CIS-FACTORIAL HepG2 Assay for human Hypoxia Inducible Factor 1 (HIF1A) (AID 2282951). To be noted: HepG2 Attagene cis-factorial HIF1a reporter transcription; actives raise or lower the signal. An outline of the steps:
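Cis-element reporter constructs were transiently transfected into HepG2 cells, which were treated for 24 h; reporter RNA was reverse-transcribed, amplified, labelled and resolved by capillary electrophoresis.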

Heat shock factor protein 1 (Homo sapiens), sequence (Q00613 whole entry, looked up, the tested form may be a part): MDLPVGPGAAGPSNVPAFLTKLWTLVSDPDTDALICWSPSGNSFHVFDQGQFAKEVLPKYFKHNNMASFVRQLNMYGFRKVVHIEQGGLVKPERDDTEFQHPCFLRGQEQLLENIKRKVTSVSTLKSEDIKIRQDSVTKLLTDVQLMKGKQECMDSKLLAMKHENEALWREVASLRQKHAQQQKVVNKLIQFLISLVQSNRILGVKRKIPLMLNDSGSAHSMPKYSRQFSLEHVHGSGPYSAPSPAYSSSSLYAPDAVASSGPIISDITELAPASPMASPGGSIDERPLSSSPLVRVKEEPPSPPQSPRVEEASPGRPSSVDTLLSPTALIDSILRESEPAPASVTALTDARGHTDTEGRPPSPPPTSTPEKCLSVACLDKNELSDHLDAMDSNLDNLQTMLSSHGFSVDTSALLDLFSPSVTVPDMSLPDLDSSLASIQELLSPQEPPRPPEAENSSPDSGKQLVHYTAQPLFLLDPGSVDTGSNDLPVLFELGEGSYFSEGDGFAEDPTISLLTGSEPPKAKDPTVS
Paired box protein Pax-6 (Homo sapiens), sequence (P26367 whole entry, looked up): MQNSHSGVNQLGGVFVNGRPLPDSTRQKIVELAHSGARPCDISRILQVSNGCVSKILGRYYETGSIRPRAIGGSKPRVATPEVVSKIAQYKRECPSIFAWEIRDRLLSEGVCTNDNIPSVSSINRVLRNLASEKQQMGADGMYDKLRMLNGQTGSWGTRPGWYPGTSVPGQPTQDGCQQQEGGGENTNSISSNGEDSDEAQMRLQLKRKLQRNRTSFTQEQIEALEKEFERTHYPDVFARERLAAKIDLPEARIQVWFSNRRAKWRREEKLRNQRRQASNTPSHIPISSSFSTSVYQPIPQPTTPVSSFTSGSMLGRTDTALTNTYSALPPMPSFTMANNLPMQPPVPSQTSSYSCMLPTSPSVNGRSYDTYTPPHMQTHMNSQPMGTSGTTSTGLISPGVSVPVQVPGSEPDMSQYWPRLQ
Hypoxia-inducible factor 1-alpha (Homo sapiens), sequence (Q16665 whole entry, looked up): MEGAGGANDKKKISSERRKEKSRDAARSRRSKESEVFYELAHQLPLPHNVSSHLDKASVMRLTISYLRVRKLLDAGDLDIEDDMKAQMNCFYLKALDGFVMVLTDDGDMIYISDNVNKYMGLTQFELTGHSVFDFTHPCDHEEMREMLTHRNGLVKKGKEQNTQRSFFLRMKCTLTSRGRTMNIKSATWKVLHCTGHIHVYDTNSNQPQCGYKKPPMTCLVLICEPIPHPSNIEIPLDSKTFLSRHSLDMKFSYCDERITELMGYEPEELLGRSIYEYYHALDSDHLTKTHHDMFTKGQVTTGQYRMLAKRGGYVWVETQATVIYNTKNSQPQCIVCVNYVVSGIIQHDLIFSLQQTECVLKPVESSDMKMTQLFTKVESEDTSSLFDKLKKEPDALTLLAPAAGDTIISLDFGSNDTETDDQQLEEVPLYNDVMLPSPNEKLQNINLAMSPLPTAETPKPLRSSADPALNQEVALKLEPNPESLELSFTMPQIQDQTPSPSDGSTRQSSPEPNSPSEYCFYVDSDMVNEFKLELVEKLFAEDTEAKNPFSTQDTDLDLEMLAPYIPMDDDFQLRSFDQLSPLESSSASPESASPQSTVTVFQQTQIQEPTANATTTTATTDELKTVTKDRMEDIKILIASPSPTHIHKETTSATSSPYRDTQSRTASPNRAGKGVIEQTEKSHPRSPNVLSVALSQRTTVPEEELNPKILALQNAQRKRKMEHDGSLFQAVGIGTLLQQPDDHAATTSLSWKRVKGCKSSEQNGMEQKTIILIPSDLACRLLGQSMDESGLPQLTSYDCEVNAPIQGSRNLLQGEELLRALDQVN
Transcription factor Sp1 (Homo sapiens), sequence (P08047 whole entry, looked up): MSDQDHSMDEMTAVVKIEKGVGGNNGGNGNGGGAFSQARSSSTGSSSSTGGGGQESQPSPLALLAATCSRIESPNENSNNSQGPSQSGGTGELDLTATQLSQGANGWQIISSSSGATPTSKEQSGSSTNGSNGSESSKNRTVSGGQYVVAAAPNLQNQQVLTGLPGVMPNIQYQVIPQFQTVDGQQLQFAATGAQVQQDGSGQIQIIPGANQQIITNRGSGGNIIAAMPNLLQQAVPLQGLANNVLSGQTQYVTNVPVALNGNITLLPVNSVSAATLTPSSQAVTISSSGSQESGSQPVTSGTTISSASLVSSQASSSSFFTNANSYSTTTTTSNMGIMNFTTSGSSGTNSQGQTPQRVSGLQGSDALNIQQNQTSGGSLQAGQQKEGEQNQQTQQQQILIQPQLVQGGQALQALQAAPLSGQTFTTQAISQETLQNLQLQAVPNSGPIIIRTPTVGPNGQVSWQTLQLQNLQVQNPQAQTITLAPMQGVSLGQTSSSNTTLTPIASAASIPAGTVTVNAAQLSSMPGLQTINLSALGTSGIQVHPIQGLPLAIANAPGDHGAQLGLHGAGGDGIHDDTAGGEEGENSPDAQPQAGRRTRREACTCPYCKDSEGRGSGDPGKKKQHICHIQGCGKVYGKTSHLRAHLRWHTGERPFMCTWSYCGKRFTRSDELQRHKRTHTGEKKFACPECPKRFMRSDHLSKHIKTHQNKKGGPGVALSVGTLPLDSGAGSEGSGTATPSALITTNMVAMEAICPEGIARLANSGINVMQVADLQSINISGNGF
Signal transducer and activator of transcription 3 (Homo sapiens), sequence (P40763 whole entry, looked up): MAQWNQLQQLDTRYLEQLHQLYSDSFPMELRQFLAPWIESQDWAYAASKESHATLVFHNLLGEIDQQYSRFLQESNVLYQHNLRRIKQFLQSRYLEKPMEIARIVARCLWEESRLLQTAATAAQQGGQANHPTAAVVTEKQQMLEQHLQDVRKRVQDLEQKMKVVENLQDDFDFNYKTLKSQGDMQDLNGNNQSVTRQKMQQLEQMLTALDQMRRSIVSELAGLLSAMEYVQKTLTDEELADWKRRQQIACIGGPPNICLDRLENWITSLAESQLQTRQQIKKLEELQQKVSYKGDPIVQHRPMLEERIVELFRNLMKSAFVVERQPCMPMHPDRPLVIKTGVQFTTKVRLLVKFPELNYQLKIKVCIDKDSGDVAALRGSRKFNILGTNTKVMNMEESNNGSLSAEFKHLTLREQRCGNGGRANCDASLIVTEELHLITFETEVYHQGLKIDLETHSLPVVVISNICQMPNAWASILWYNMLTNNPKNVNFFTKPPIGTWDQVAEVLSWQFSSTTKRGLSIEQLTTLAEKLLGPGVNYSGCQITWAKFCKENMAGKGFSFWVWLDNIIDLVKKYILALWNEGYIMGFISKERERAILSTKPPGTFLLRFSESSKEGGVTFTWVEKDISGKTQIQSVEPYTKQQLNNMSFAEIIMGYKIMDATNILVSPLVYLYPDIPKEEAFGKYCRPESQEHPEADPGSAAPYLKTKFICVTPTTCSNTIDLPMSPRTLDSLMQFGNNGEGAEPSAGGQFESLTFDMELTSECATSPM

For the molecule `COC(=O)c1ccc2cc(C(=O)OC)ccc2c1`, the molecule was classed as inactive in assay [1], in [2], in [3], in assay [4], in assay [5] and in [6]. For the same molecule, the result in assay [7], in assay [8], in [9], in assay [10], in [11] and in assay [12] was inactive. In addition, the result in assay [13], in assay [14], in assay [15] and in assay [16] was inactive.
Regarding `C=C1C2CCC(C2)C1(C)C` (stereo not given), the result in assay [1], in assay [2], in [3], in assay [4], in assay [5] and in assay [6] was inactive. Also, the molecule was classed as inactive in assay [7], in assay [17], in [8], in [9], in [10] and in assay [11]. Further, the call in assay [12], in [13], in assay [14], in assay [15] and in assay [16] was inactive. In addition, the concentration at half-maximal activity (AC50) in assay [18] was 31.4 µM (active).
On to `CCCOC(=O)CCCCC(=O)OCCC`, for which the outcome in assay [1], in assay [3], in assay [4], in [19], in assay [5] and in [6] was inactive. The call in assay [7], in [8], in assay [9], in assay [10], in assay [12] and in assay [13] was inactive. The call in assay [14], in [15] and in assay [16] was inactive. Further, the concentration at half-maximal activity (AC50) in assay [18] is 65.4 µM (active).
For the molecule `C=CC(C)(CCC=C(C)C)OC(=O)C(C)C` (stereo not given), the result in assay [1], in [2], in [3], in [19], in assay [5] and in assay [6] was inactive. For the same molecule, the outcome in [7], in assay [8], in assay [9], in assay [10], in [11] and in [12] was inactive. The molecule was classed as inactive in assay [13], in [15] and in [16]. Also, the AC50 in [18] was 8.57 µM (active).
On to `C=CC(=O)OCCC(=O)O`, for which the call in [1], in assay [2], in assay [3], in assay [19], in assay [5] and in assay [6] was inactive. Besides, the molecule was called inactive in assay [7], in [17], in assay [8], in assay [13], in assay [15] and in [16].
For the molecule `CCCCCCCCCCCCCOP(=O)(O)O`, the outcome in [1], in [2], in assay [3], in assay [4], in assay [5] and in [6] was inactive. Moreover, the molecule was called inactive in assay [7], in assay [17], in [8], in assay [9], in assay [10] and in [11]. For the same molecule, the molecule was classed as inactive in [12], in assay [13], in assay [15] and in assay [16]. Further, the AC50 in assay [18] is 7.54 µM (active).

What is called AC50 is the concentration giving half of the maximal activity seen.
